# Values joined by “and” are separate entries in the source; they are usually repeats but may differ in a detail not shown here. Equal values may be shown once. In all, about 260,000 compounds went through this assay and about 1,300 (0.5%) were called active.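 Rule for the calls: active = percent inhibition above 40 after rounding to a whole number; inactive = the rest.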 What follows is part of a selection rich in actives, with near analogues and random picks from the rest. More than one record can exist for a structure, and the calls need not agree.
# Target: Prostaglandin E2 receptor EP2 subtype (Homo sapiens) (UniProt P43116)
# Experiment: human EP2 receptor antagonists, primary screen, TR-FRET cAMP, C6 glioma cells (AID 1422);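 note: rat C6 glioma host cells with rolipram phosphodiesterase inhibitor present; the protocol text gives 20 µM as final concentration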
# Settings: C6 glioma cells expressing human EP2, cAMP TR-FRET; at 25 µM; stronger effect = higher value; cells stimulated with saturating PGE2
# Chain of Prostaglandin E2 receptor EP2 subtype (Homo sapiens) (P43116 whole entry, looked up): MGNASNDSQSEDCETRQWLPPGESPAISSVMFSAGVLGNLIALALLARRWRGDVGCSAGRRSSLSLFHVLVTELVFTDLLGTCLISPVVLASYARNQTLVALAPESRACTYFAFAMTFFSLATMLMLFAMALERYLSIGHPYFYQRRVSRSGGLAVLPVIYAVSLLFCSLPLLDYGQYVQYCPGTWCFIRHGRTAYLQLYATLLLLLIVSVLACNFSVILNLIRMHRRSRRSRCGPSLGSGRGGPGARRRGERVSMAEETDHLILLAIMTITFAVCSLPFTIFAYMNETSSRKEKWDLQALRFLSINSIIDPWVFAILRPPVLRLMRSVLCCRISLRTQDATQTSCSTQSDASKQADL
row,SMILES,inhibition
1,COc1ccccc1OCCNCC(O)COc1cccc2[nH]c3ccccc3c12 (stereo not drawn),15.7% (inactive) and 44.9% (active)
2,C[N+]1(CCN=C=NC2CCCCC2)CCOCC1,42.8% (active)
3,O=C(Nc1ccccc1)c1nnsc1S(=O)(=O)c1ccc(Cl)cc1,114% (active)
4,CCOc1ccc2nc(NC(=O)c3ccc(NC(C)=O)cc3)sc2c1,11.4% (inactive)
5,Cc1cc2c(cc1C)NC1=C(N2)O[C@H](c2c[nH]c3ccc(COc4ccccc4)cc23)C1=O,56.3% (active)
6,CCN1/C(=C/c2ccc3ccc(C)cc3[n+]2CC)Sc2ccccc21,49.2% (active)
7,NC(N)=N/N=C/c1ccc(OCc2ccc(Cl)cc2Cl)cc1,97.3% (active)
8,COCCNS(=O)(=O)c1ccc2[nH]c(=O)[nH]c2c1,9.6% (inactive)
9,COc1ccc(OCCCC(=O)Nc2nc(-c3ccc(OC)cc3)cs2)cc1,12.9% (inactive)
10,Cc1nn(CC(=O)Nc2cccc3ncccc23)c(=O)c2ccccc12,6.79% (inactive)
11,Cc1ccc2c(c1)C(O)CC1(CCN(CC(O)c3ccc(F)c(F)c3)CC1)O2 (stereo not drawn),8.77% (inactive)
12,Cc1cc2cc3c(cc2n2c(SCC(=O)Nc4ccc(Cl)cc4)nnc12)OCCO3,19.1% (inactive)
13,Cc1ccc(C(=O)C2=C(O)C(=O)N(Cc3ccccc3)C2c2ccncc2)o1 (stereo not drawn),17.6% (inactive)
14,CCCc1[nH]nc2c1C(c1ccc(Br)s1)C(C#N)=C(N)O2 (stereo not drawn),51.9% (active)
15,COc1ccccc1NC(=O)c1sc(NC(=O)c2cccc(C)c2)c(C#N)c1C,11.9% (inactive)
16,CCn1cc(C(=O)N[C@@H](C)Cn2nnc3ccccc32)c(=O)c2ccc(C)nc21,9.07% (inactive)
17,CCOc1ccc(C2C(C(=O)c3ccco3)=C(O)C(=O)N2CCOC)cc1OC (stereo not drawn),8.68% (inactive)
18,COc1ccccc1N=C1Sc2nc3cc4c(cc3cc2CN1CC1CCCO1)OCO4 (stereo not drawn),9.09% (inactive)
19,Cc1ccc(CNS(=O)(=O)c2cccc(S(=O)(=O)N3CCCC3)c2)cc1,10.8% (inactive)
20,COc1ccc2[nH]c(=O)c(CN(Cc3ccc4c(c3)OCO4)S(=O)(=O)c3ccc(F)cc3)cc2c1,12% (inactive)
21,CC(C)(C)NC(=O)Cn1nc(-c2nccc3ccccc23)oc1=O,2.81% (inactive)
22,Nc1nc(SCc2ccc([N+](=O)[O-])cc2)c2ncn(C3OC(CO)C(O)C3O)c2n1 (stereo not drawn),9.89% (inactive)
23,O=c1cc(CSc2nnc(Cn3nnc4ccccc43)o2)c2ccccc2[nH]1,7.33% (inactive)
24,Cc1nc2c(c(=O)[nH]1)CCN(C(=O)Cn1c3ccccc3c3ccccc31)C2,7.09% (inactive)

row,SMILES,inhibition
1,COc1ccc(NS(=O)(=O)c2ccc(NC(=S)NC(=O)/C=C/c3ccc(C)cc3)cc2)nn1,63.2% (active)
2,CNc1ncnc2c1ncn2[C@@H]1O[C@H](CO)[C@H](O)C1O (stereo partly drawn),13.5% (inactive)
3,COc1ccc(N(Cc2cc3cc(OC)ccc3[nH]c2=O)S(C)(=O)=O)cc1,6.17% (inactive)
4,COC(=O)C(C)NC(=O)COc1ccc2ccccc2c1 (stereo not drawn),8.28% (inactive)
5,Cc1cc(C)cc(-c2nnc(SCC(=O)N3c4ccccc4CC3C)o2)c1 (stereo not drawn),15.9% (inactive)
6,COc1ccc2c(c1)NC1(CCN(C(=O)c3ccc(Cl)nc3)CC1)c1cccn1-2,13% (inactive)
7,COc1ccc(C(c2nnnn2C(C)(C)C)N2CCN(c3ccc(OC)cc3)CC2)cc1 (stereo not drawn),10.7% (inactive)
8,Cc1cc2ccccc2n1CCC(=O)O,7.85% (inactive)
9,Cc1cccc2cc(CN(Cc3ccco3)S(=O)(=O)c3cccc4nsnc34)c(=O)[nH]c12,24.1% (inactive)
10,O=C(c1ccncc1)c1ccc([N+](=O)[O-])cc1,8.78% (inactive)
11,COc1ccc(NC(=O)CSc2nnc3c4c5c(sc4ncn23)CC(C)CC5)cc1 (stereo not drawn),46.8% (active)
12,CC(Nc1nc(N2CCCC2)nc2ccccc12)c1ccccc1 (stereo not drawn),48.2% (active)
13,CC1(C)CC2CC(C)(CN2C(=O)c2ccc(Cl)cc2)C1 (stereo not drawn),13.4% (inactive)
14,CC1CCCCN1C(=O)CSc1nc(-c2ccccc2)cc(C(F)(F)F)n1 (stereo not drawn),12.9% (inactive)
15,COc1ccc(C(=O)O/N=C(\N)Cc2ccc(Cl)cc2Cl)cc1OC,14.2% (inactive)
16,CCCC(=O)C1CCN(Cc2ccccc2)CC1,13% (inactive)
17,O=C(O)COc1nc(N2CCCCC2)nc(N2CCCCC2)n1,11.5% (inactive)
18,NC1(C(=O)OCc2ccccc2)CCCC1,42.6% (active)
19,CCOc1ccc2nc(SCC(=O)OC(C)C)c(C#N)cc2c1,10.9% (inactive)
20,CC(=O)C(C)n1c(CN2CCC(C)CC2)nc2c1c(=O)n(C)c(=O)n2C (stereo not drawn),7.13% (inactive)
21,CN(C)S(=O)(=O)c1ccc(S(=O)(=O)N2CCN(c3ccccc3F)CC2)cc1,15.4% (inactive)
22,C/C(N[O-])=C(\C)[N+]([O-])=[Co].CC(=N\[O-])/C(C)=N/[O-].[CH2-]CCN1CCOCC1.c1ccncc1,42.1% (active)
23,Clc1ccc(Nc2ncnc3c2nnn3Cc2ccccc2)cc1,7.31% (inactive)
24,Cc1ccc(C)c2nc(SCC(=O)Nc3ccccc3-c3ccccc3)c(C#N)cc12,13.9% (inactive)

row,SMILES,inhibition
1,COc1ccccc1/C=N\Nc1cc(C)nc(-n2nc(C)cc2C)n1,3.92% (inactive)
2,Cc1ccc2nc(-c3ccc(SCC(=O)Nc4cc(C)on4)nc3)[nH]c2c1,64.2% (active) and 20.1% (inactive)
3,COC(=O)c1ccc(-n2nnnc2SCC(=O)NCc2cccs2)cc1,10.1% (inactive)
4,COCC(=O)Nc1cc(C)on1,7.17% (inactive)
5,Cc1cc(C)c2[nH]c(C)c(CN(C)Cc3ccccc3)c(=O)c2c1,12% (inactive)
6,CCCc1nc2ccccc2n1CC(O)COc1ccc(F)cc1 (stereo not drawn),10.9% (inactive)
7,Cc1ccc(SCCC(=O)Nc2cc(C)on2)cc1,1.47% (inactive)
8,Cc1ccc(-n2ccc(=O)c(C(=O)O)n2)cc1,11.4% (inactive)
9,COc1cc(C=C2C(=O)OC3(CCCC3)OC2=O)ccc1OCc1ccccc1F,13.4% (inactive)
10,CC1CCN(C(=O)CN(C)S(=O)(=O)c2ccc(F)cc2)CC1,7.13% (inactive)
11,c1ccc(-c2cc3c(NCC4COc5ccccc5O4)ncnc3s2)cc1 (stereo not drawn),99.7% (active)
12,O=C(CN1C(=O)[C@@H]2CCCN2C(=O)c2ccccc21)Nc1ccc2c(c1)OCCO2,6.18% (inactive)
13,COc1ccccc1OCC(O)Cn1c(=N)n(C)c2ccccc21 (stereo not drawn),8.65% (inactive)
14,COc1cc(OC)c(OC)cc1/C=N/Nc1ncnc2c1[nH]c1ccc(C)cc12,5.82% (inactive)
15,O=C(O)CC1=C(Nc2ccccc2)C(=O)N(c2ccccc2)C1c1ccc(Cl)cc1 (stereo not drawn),5.93% (inactive)
16,CCCN1C(=O)/C(=C/N(C(C)=O)c2ccccc2)SC1=S,12.5% (inactive)
17,CCOC(=O)c1cnc2[nH]c3ccccc3n2c1=O,4.64% (inactive)
18,CC(C)n1c(SCC(=O)N(Cc2ccccc2)C(C)(C)C)nc2c1c(=O)n(C)c(=O)n2C,9.83% (inactive)
19,Cc1ccccc1NC(=S)Nc1cccc([N+](=O)[O-])c1,10.2% (inactive)
20,C/C(=N/Nc1nc(-c2ccccc2)c(CC(=O)O)s1)c1ccccc1,11.6% (inactive)
21,CC(NC(=O)Nc1ccccc1)C(c1cccs1)N1CCN(c2ccccc2)CC1 (stereo not drawn),6.9% (inactive)
22,Cc1ccccc1C(=O)Nc1ccc(N2CCCCCC2)cc1,-0.3% (inactive)
23,COc1ccc2[nH]c(=O)c(CN(CCCN(C)C)C(=S)Nc3ccccc3)cc2c1,9.95% (inactive)
24,O=C(Nc1ccccc1Cl)c1ccc2nsnc2c1,5.72% (inactive)

row,SMILES,inhibition
1,O=C(Nc1ccc2oc(-c3cccnc3)nc2c1)c1cccc2ccccc12,10.6% (inactive)
2,O=C(/C=C/c1ccc(Cl)c([N+](=O)[O-])c1)c1cccnc1,43.7% (active)
3,Cc1cc2nc(-c3ccc(SCC(=O)N4CCCCC4C)nc3)[nH]c2cc1C (stereo not drawn),12.4% (inactive)
4,O=c1oc2ccccc2cc1-c1csc(Nc2ccc(O)cc2)n1,4.13% (inactive)
5,COc1ccc(C2(C(=O)NCCn3nc(-c4cccs4)ccc3=O)CC2)cc1,4.83% (inactive)
6,COc1ccc2[nH]c(=O)c(CN(Cc3ccco3)S(=O)(=O)c3c(C)ccc4nsnc34)cc2c1,46.1% (active)
7,COc1ccccc1NC(=O)C1=C(C)NC2=C(C(=O)CCC2)C1c1ccc(C)o1 (stereo not drawn),2.07% (inactive)
8,COCCn1c(N2CCCC2)nc2c1c(=O)n(C)c(=O)n2C,7.42% (inactive)
9,COc1ccccc1NC(=O)CSc1ncnc2sc3c(c12)CCC(C)C3 (stereo not drawn),15.3% (inactive)
10,COc1ccc(CNC(=O)CCSc2nc(-c3ccco3)cc(C(F)(F)F)n2)cc1,9.17% (inactive)
11,CCc1ccc2nc3sc(C(=O)Nc4nnc(CC)s4)c(N)c3cc2c1,90.2% (active) and 26.4% (inactive)
12,CCOC(=O)c1cc(-c2ccc(Cl)s2)nc2c1c(C)nn2C,41.6% (active)
13,Cc1nnc(NC(=O)CN2CCN(C3CCCCC3)CC2)s1,13.3% (inactive)
14,COc1ccc2[nH]c3cc4c(=O)c5cc(OC)ccc5[nH]c4cc3c(=O)c2c1,49.6% (active)
15,COc1ccccc1C1(NC(=O)c2snnc2C)CCCC1,10.4% (inactive)
16,CC(C)(C)NCC(O)COc1cccc2[nH]c(=O)[nH]c12 (stereo not drawn),13.5% (inactive) and 12.7% (inactive)
17,CN(C)CCCNC(=O)C(=O)Nc1ccc2c(c1)OCO2,13.4% (inactive)
18,CC(=O)Nc1cccc([N+](=O)[O-])c1,3.91% (inactive)
19,Cc1[nH]nc2c1C(c1ccc(OCC(=O)N3CCCC3)cc1)C(C#N)=C(N)O2 (stereo not drawn),10.8% (inactive)
20,COc1ccc(C(O)CN2CCC(O)(c3ccc4c(c3)OCO4)CC2)cc1 (stereo not drawn),6.32% (inactive)
21,N#CCN1CCN(c2ncnc3sc4c(c23)CCCC4)CC1,12.8% (inactive)

# Reference: PubChem BioAssay AID1422 (Emory University Molecular Libraries Screening Center, 2008)
